Results with a measured potency or affinity are listed apart. The source made the active and inactive calls.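 The calls were made as follows: active = cell killing with a fitted half-effect concentration at or below twice the top valid dose; inconclusive = flat curve with 30 to 70 percent drop, or poor fit; inactive = the rest.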

The values below come from PubChem BioAssay AID1053126 (Broad Institute, 2014).

The nature of the experiment: HEK293T cell cytotoxicity, dose response, cytotoxicity control, ATP luminescence, cherry-pick, set 6 (AID 1053126).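 Also: 0% = neutral control wells and -100% = mitoxantrone 10 µM positive control.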 The following applies: HEK293T viability, CellTiter-Glo ATP luminescence, 72 h; series mostly up to 26 µM; activity change, negative = cytotoxicity: at the top concentration.
On to `CCN(c1ccccc1)S(=O)(=O)c1ccc(OC)c(NC(=O)CN(C)C)c1`, for which the “activity change, negative = cytotoxicity” value is -19% (inactive).

For the compound `Cc1cc(=O)oc2cc(OC(=O)c3cncc(Br)c3)ccc12`, the “activity change, negative = cytotoxicity” value was -11.8% (inactive).

In the case of `COc1ccccc1C(=O)c1cc2ccc(O)cc2oc1=O`, the “activity change, negative = cytotoxicity” value was -13.3% (inactive).

Consider `CCOc1ccc(NC(=O)CN(C)C(=O)CCCNC(=O)c2ccc(Cl)cc2)cc1OCC`, for which the “activity change, negative = cytotoxicity” value was -10.1% (inactive).

With `CCOC(=O)C1=CN(CC2CCCO2)C=C(C(=O)OCC)C1c1ccccc1C(F)(F)F` (stereo not drawn), the “activity change, negative = cytotoxicity” value is -8.62% (inactive).

With `CNNC(=S)NC1CC2CC1C1C=CCC21` (stereo not drawn), the “activity change, negative = cytotoxicity” value was 19.1% (inactive).

For `COCCNC(=O)c1cc2c(=O)n3cccc(C)c3nc2n(Cc2ccncc2)c1=N`, the “activity change, negative = cytotoxicity” value was -15.1% (inactive).

As for `Cc1ccc(C(=O)OCC(=O)Nc2c(C)nn(-c3ccccc3)c2C)c(O)c1`, the “activity change, negative = cytotoxicity” value was 25.2% (inactive).

For `COCCNC(=S)N/N=C/c1ccc(-c2ccc([N+](=O)[O-])cc2)o1`, the “activity change, negative = cytotoxicity” value is -3.43% (inactive).

Regarding `Cc1ccc(-n2nnnc2CNC(=O)C(=O)c2c[nH]c3ccccc23)cc1C`, the “activity change, negative = cytotoxicity” value was 2.11% (inactive).

With `CSC1=NSC2=NC(=O)/C(=C/c3coc4ccc(O)cc4c3=O)C(=N)N12`, the “activity change, negative = cytotoxicity” value was -22.3% (inactive).

As for `COc1ccc(C2CC(c3cccs3)=NN2c2nc(C)c(C(C)=O)s2)cc1OC` (stereo not drawn), the “activity change, negative = cytotoxicity” value is 82.2% (inactive).

`O=C(c1cccc(Cl)c1)N1CCC(=O)N(C(COCc2ccccc2)Cc2ccccc2)CC1` (stereo not drawn): the “activity change, negative = cytotoxicity” value is -9.17% (inactive).

Regarding `O=c1oc2c(CN3CCCCC3)c(O)ccc2cc1-c1nc2ccccc2[nH]1`, the “activity change, negative = cytotoxicity” value was -14.8% (inactive).

Consider `CCOc1ccc(C(=O)c2cc3ccc(O)cc3oc2=O)cc1`, for which the “activity change, negative = cytotoxicity” value is 65.5% (inactive).

As to `CCc1nc(SCC(=O)c2ccccc2)c2ccccc2n1`, the “activity change, negative = cytotoxicity” value was -14.7% (inactive).

As for `CC1=C(C(=O)N2CCN(c3cc(C)ccc3C)CC2)C2(CCCCC2)OC1=O`, the “activity change, negative = cytotoxicity” value is -3.96% (inactive).

Consider `Cc1ccc(S(=O)(=O)CCC(=O)OCC(=O)Nc2cccc(S(=O)(=O)N3CCCCC3)c2)cc1`, for which the “activity change, negative = cytotoxicity” value is -10.6% (inactive).

Take `Cc1cccn2c(=O)c(/C=C(\C#N)C(=O)NC3CCS(=O)(=O)C3)c(N3CCC(C(N)=O)CC3)nc12` (stereo not drawn): the “activity change, negative = cytotoxicity” value is -17% (inactive).

For `CC(C)N1CCc2c(sc(NC(=O)Cc3ccccc3)c2C#N)C1`, the “activity change, negative = cytotoxicity” value was 49.6% (inactive).

With `COc1ccc(C2C3=C(CCCC3=O)N(CC(=O)O)C3=C2C(=O)CCC3)cc1`, the “activity change, negative = cytotoxicity” value is 5.62% (inactive).

In the case of `CCn1c(=NC(=O)CSC(C)=O)sc2cc(OC)ccc21`, the “activity change, negative = cytotoxicity” value was -9.23% (inactive).

As for `COC(=O)C1=CN(Cc2ccc(OC)c(OC)c2)C=C(C(=O)OC)C1c1cccc(F)c1`, the “activity change, negative = cytotoxicity” value was -13.2% (inactive).

With `Cc1cccn2c(=O)c3cc(C(N)=S)c(=N)n(CCCN4CCOCC4)c3nc12`, the “activity change, negative = cytotoxicity” value was 6.16% (inactive).

For `O=C(CCCn1c(=O)c2sccc2n(Cc2cc(=O)n3ccccc3n2)c1=O)NCc1ccco1`, the “activity change, negative = cytotoxicity” value was -9.89% (inactive).

On to `[O-]/[N+](=C/c1ccccc1)c1ccccc1`, for which the “activity change, negative = cytotoxicity” value was -8.31% (inactive).

Turning to `N#C/C(=C\c1ccc(N2CCOCC2)o1)C(=O)NCCc1ccccc1`, the “activity change, negative = cytotoxicity” value was -16.7% (inactive).

`CCOC(=O)C1CCCN(CCCc2ccccc2)C1` (stereo not drawn): the “activity change, negative = cytotoxicity” value is -3.56% (inactive).

As for `Nc1cccc2c1C(=O)N(c1ccccc1)C2=O`, the “activity change, negative = cytotoxicity” value is -15.3% (inactive).

For the compound `CN1CCN(c2nc3ccccn3c(=O)c2/C=C(\C#N)S(=O)(=O)c2ccccc2)CC1`, the “activity change, negative = cytotoxicity” value is 2.02% (inactive).

With `Cc1ccc(S(=O)(=O)c2cc3c(=O)n4ccccc4nc3n(C)c2=N)cc1`, the “activity change, negative = cytotoxicity” value was -8.9% (inactive).

Regarding `CCOc1ccccc1N=c1oc2cc(O)ccc2cc1C(=O)NCC1CCCO1` (stereo not drawn), the “activity change, negative = cytotoxicity” value is -17% (inactive).

As to `CCNc1nc2nc3ccc(C)cn3c(=O)c2cc1C(=O)NCC1CCCO1` (stereo not drawn), the “activity change, negative = cytotoxicity” value is -9.39% (inactive).

In the case of `Cc1cccn2c(=O)c3cc(C(=O)NCc4ccco4)c(=N)n(CCc4ccccc4)c3nc12`, the “activity change, negative = cytotoxicity” value was -5.68% (inactive).

In the case of `CCc1nc2ccc(C(=O)NCCc3c[nH]c4ccccc34)cn2c1N(C=O)CCC(C)C`, the “activity change, negative = cytotoxicity” value is -10.7% (inactive).

As for `Cc1ccc2nc3c(cc(S(=O)(=O)c4ccccc4)c(=N)n3Cc3ccco3)c(=O)n2c1`, the “activity change, negative = cytotoxicity” value is -15.9% (inactive).

For the compound `CCn1c2ccccc2c(=O)c2ccccc21`, the “activity change, negative = cytotoxicity” value was -13.3% (inactive).

Turning to `COc1ccc(Br)c(Cn2c(C)c(C(=O)NCc3ccc4c(c3)OCCO4)sc2=O)c1`, the “activity change, negative = cytotoxicity” value was -13.7% (inactive).
